# sEH activator – activators of human soluble epoxide hydrolase; P34913; purified human sEH enzymatic activity, activator screen; activation, % at 2 µM; hit rate 0.04% among 91,000; AID 717; in the data active means activation above about 37%
# Target sequence (P34913 whole entry, looked up): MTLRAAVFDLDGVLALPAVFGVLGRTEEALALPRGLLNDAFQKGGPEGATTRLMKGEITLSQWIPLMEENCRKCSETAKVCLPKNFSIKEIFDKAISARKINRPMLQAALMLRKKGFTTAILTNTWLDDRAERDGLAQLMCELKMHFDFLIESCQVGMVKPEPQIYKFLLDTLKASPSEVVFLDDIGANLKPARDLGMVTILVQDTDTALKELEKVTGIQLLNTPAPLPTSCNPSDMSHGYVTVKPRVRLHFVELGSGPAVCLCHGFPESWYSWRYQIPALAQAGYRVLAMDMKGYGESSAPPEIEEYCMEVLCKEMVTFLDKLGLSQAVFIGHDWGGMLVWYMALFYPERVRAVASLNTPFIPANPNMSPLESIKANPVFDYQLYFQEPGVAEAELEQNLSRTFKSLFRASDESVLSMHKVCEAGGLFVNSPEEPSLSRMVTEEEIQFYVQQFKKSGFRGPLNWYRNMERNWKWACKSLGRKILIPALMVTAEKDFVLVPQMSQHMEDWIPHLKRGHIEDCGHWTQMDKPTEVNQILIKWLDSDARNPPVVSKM
# Measles CPE – protection of cells from measles virus; hit rate 1.5% among 140,000; protection (pct of control), % at 4 µM; Measles virus-infected cells, CPE protection, absorbance; in the data active means protection mostly above about 24%, no sharp cut-off; inactive means mostly below about 26%
# SDO1 yeast rescue – sdo1-depleted yeast growth rescue. S. cerevisiae sdo1-depleted JHY4D growth rescue, OD600 30 h; stronger effect = higher value; pdr5 snq2 efflux-pump mutant strain. z-score at 10 µM. hit rate 0.21% among 140,000. AID 817;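 active means z-score above 3 at both the 24 hr and the 30 hr optical density reads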
# sEH inh – soluble epoxide hydrolase (human) inhibition | P34913 | recombinant human sEH enzymatic activity assay | inhibition, % at 2 µM | hit rate 0.34% among 91,000; in the data active means inhibition above about 80%
# sdo1 rescue conf – confirmation of growth rescue in SDO1-depleted yeast, bone marrow failure; S. cerevisiae JHY4D (SDO1-depleted) growth rescue, OD600, 30 h; stronger effect = higher value; efflux-deficient strain, SNQ2 and PDR5 mutated; AID 949; hit rate 44% among 440; shares compounds with SDO1 yeast rescue; OD recovery (test concentration not listed);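 active means yeast growth recovered at 30 hours, either rising with dose fitted slope above 0.001 or with average optical density gain above 0.07, some results past the limit were not filed as active; inactive means growth falling with dose or no effect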
# Numbers stand for hits; - = inactive; . = no result given. Only some compounds are listed: those with a hit (about 1.9% of all), similar ones and a draw of the others.
SMILES,sEH activator,Measles CPE,SDO1 yeast rescue,sEH inh,others
CCCc1nc2ccccc2c(=O)n1N,-,-,3.6,-,sdo1 rescue conf=-
O=C(NCC1CCCO1)c1ccc(COc2ccc(F)cc2)o1 (configuration not stated),-,32,-,-,
COc1cc(/C=N/NC(=O)c2ccoc2C)ccc1O,.,-,-,.,sdo1 rescue conf=0.074
Cc1ccc(OCC(=O)N(Cc2ccccc2)C2CCS(=O)(=O)C2)c([N+](=O)[O-])n1 (configuration not stated),.,37,-,.,
COc1ccccc1OCC(=O)Sc1ccc(C)cc1,-,-,-,-,
CCOC(=O)CCN(Cc1cccs1)S(=O)(=O)c1ccc(F)cc1,-,48,-,-,
CCc1cccc2c(SC(C)C(=O)NCC3CCCO3)nc(-c3ccccc3)nc12 (configuration not stated),-,-,-,-,
CCOC(=O)/C=C1\SCC(=O)N1CC(=O)NC12CC3CC(CC(C3)C1)C2,-,-,14,-,sdo1 rescue conf=0.0837
CCc1ccc(NC(=O)Nc2ccc3c(c2)N(C)C(=O)CS3)cc1,-,-,-,91,
Cc1nc2cc(NC(=O)NCCC3=CCCCC3)ccc2o1,-,-,-,81,
O=c1c2ccccc2nnn1CSc1nnc(Nc2ccccc2)s1,-,-,-,-,
CCOC(=O)CCN(Cc1sccc1C)S(=O)(=O)c1ccc(F)cc1,-,-,-,-,
O=C(N/N=C/c1cn(-c2ccccc2)nc1-c1ccccc1)c1ccco1,.,-,-,.,
COC(=O)COc1ccc2occ(C(C)=O)c2c1,-,-,3.6,-,sdo1 rescue conf=0.11
CCC(C)(C)n1nnnc1CN(Cc1cccs1)Cc1cc2cc(OC)ccc2[nH]c1=O,.,37,-,.,
C(#CCN1CCOCC1)COC(c1ccccc1)c1ccccc1,-,-,-,-,
COc1cc(CNCc2ccccn2)ccc1OCc1cccc(Cl)c1,-,-,7.7,-,sdo1 rescue conf=0.072
N#Cc1ccc(N/N=C/c2cn(-c3ccccc3)nc2-c2ccccc2)c([N+](=O)[O-])c1,.,-,-,.,sdo1 rescue conf=-
O=C(O)CCNC(=O)c1ccc(Br)o1,.,-,-,.,
O=C(NCCCCCNC(=O)c1cccnc1)c1cccnc1,-,-,-,-,
CC(=O)N(c1c(C)n(C)n(-c2ccccc2)c1=O)C1(C(=O)NC2CCCC2)CCCCC1,.,-,11,.,sdo1 rescue conf=0.064
COc1cc(/C=C/C(=O)OCC(=O)N2CC3(C)CC2CC(C)(C)C3)ccc1O (configuration not stated),.,-,-,.,
Cc1cc(C)nc(SCC(=O)Nc2ncc(Cc3cccc(Cl)c3)s2)n1,.,-,-,.,sdo1 rescue conf=0.091
CCCCCCCC#Cc1ccccc1/C=N/S(=O)c1ccc(C)cc1 (configuration not stated),.,-,13,.,sdo1 rescue conf=-
Cn1c(-c2ccccc2)cnc1SCC(=O)N1CCCCC1,-,18,-,-,
SMILES,sEH activator,Measles CPE,SDO1 yeast rescue,sEH inh,others
COc1ccc(CNC(=O)c2c(O)c3ccccc3n(C)c2=O)cc1OC,-,-,-,-,
COc1ccc(C(=O)CSc2nnc(Cc3ccccc3)o2)cc1,.,-,7,.,sdo1 rescue conf=-
O=C1CSC(c2ccccn2)N1c1ccccc1 (configuration not stated),-,-,4.1,-,sdo1 rescue conf=0.0797
COc1cccc(C(C(=O)NC2CCCC2)N(C(=O)c2ccco2)C2CC2)c1OC (configuration not stated),-,-,-,-,
COc1cc(C)c(C(C)C)cc1S(=O)(=O)N1CCN(C)CC1,-,-,-,-,
N#C/C(=C\c1c(N2CCOCC2)nc2ccccn2c1=O)S(=O)(=O)c1ccccc1,-,26.8,-,-,
Cc1ccc(SCCC(=O)Nc2ccccc2C(=O)N2CCOCC2)cc1,.,-,4.07,.,sdo1 rescue conf=-
Cn1c(SCC(N)=O)nnc1C1CCN(S(=O)(=O)c2ccccc2C(F)(F)F)CC1,-,-,-,-,
CN(Cc1ccccc1)S(=O)(=O)c1ccc(NS(C)(=O)=O)cc1,-,-,-,-,
O=C1NC(=O)C2(COC(c3ccncc3)OC2)S1 (configuration not stated),.,-,-,.,
CC12CCC(C(=O)N(NC(=O)c3cccnc3)C1=O)C2(C)C (configuration not stated),.,-,6.2,.,sdo1 rescue conf=-
COc1ccc(C2=NOC(C(=O)Nc3cccnc3)C2)cc1 (configuration not stated),-,-,3.45,-,sdo1 rescue conf=-
CSc1ccccc1NS(=O)(=O)c1ccc2c(c1)OCCO2,-,-,-,-,
Cn1c(=O)c2c(nc(N3CCCC3)n2CC(O)CO)n(C)c1=O (configuration not stated),-,-,-,-,sdo1 rescue conf=0.0968
CCN(C(=O)COc1ccc(C)nc1[N+](=O)[O-])C1CCS(=O)(=O)C1 (configuration not stated),.,-,-,.,
Nc1nnnn1/N=C/c1cccc(O)c1,-,-,-,-,
CCOC(=O)c1[nH]c(COC(=O)C2CC(=O)N(Cc3ccccc3)C2)c(C(=O)OCC)c1C (configuration not stated),-,-,4.6,-,sdo1 rescue conf=-
CCOc1ccc(-c2nc(CSCC(=O)NCCN3CCOCC3)c(C)o2)cc1,.,-,-,.,sdo1 rescue conf=-
CCOC(=O)Nc1ccc(C(=O)Oc2ccccc2)c(O)c1,-,40,-,-,
COc1ccc(NC(=O)c2ccc(COCC(F)(F)C(F)F)cc2)cc1OC,.,-,-,.,
C/C(=N\NC(=O)Cc1cccn1C)c1cccc2ccccc12,-,-,-,82,
O=C(O)c1ccccc1NS(=O)(=O)c1ccc2c3c(cccc13)C(=O)N2,.,-,-,.,
CCOC(=O)c1sc(NC(=O)CSc2nnnn2-c2ccc(C)c(C)c2)nc1C,-,-,-,-,sdo1 rescue conf=0.0997
O=C(NCCc1ccccc1F)C1CCCN1S(=O)(=O)c1ccc2ccccc2c1 (configuration not stated),-,-,-,-,
O=C(CCCOc1ccc(Cl)cc1Cl)N/N=C/c1cccc([N+](=O)[O-])c1,.,-,-,.,sdo1 rescue conf=-
SMILES,sEH activator,Measles CPE,SDO1 yeast rescue,sEH inh,others
CC(C)CCNC(=O)Cc1c(C(=O)O)[nH]c2ccc(Cl)cc12,-,46,-,-,
CC(=O)c1ccc(NC(=O)c2ccc(COc3ccccc3[N+](=O)[O-])o2)cc1,.,-,-,.,sdo1 rescue conf=0.097
COc1ccc(-c2cc(C(F)(F)F)nc(NCc3ccco3)n2)cc1OC,.,-,-,.,
CN(c1ccccc1)S(=O)(=O)c1cccc(NC(=O)Nc2ccc(Cl)cc2C#N)c1,.,25,-,.,
N#CCSCC(=O)Nc1ccc(Br)cc1,-,73,-,-,
CCCOC(=O)C1=C(C)NC2=C(C(=O)C(C(=O)OC)C(C)C2)C1c1ccc(N(CC)CC)cc1 (configuration not stated),-,-,-,-,
O=C(NCc1ccco1)c1ccc2c(=O)n(CCC3=CCCCC3)c(=O)[nH]c2c1,-,-,-,-,
O=C(NNC(=O)c1ccccc1Cl)c1ccncc1,.,-,-,.,
O=C(O)C1CC(=O)N(Cc2ccccc2)C1 (configuration not stated),-,-,-,-,
O=C(c1ccc(COc2ccc(Cl)cc2)o1)N1CCN(Cc2ccc3c(c2)OCO3)CC1,-,-,-,-,
Cn1c(=O)oc2cc(S(=O)(=O)N3CCCC3)ccc21,.,-,-,.,
COc1ccc(S(=O)(=O)N2CCCC(C(=O)O)C2)cc1 (configuration not stated),-,-,-,-,sdo1 rescue conf=-
N#Cc1c(C(F)(F)F)cc(-c2ccccc2)nc1SCC(=O)Nc1sc2c(c1C#N)CCC2,-,-,-,-,sdo1 rescue conf=0.0934
CCOC(=O)N1CCN(C(=O)CSCC(=O)Nc2nc(-c3ccc(OC)cc3)cs2)CC1,-,-,-,-,
COc1ccc(N(CC(=O)N2CCc3ccccc3C2)S(C)(=O)=O)cc1OC,-,-,-,-,
COc1ccc2c(C(=O)CN3CCN(c4ccccc4)CC3)c[nH]c2c1,-,28,-,-,
Cc1cc(C)nc(SCC(=O)Nc2ncc3c(n2)CC(C)(C)CC3=O)n1,-,-,-,-,

# Assay outcomes from PubChem.
